Assay [1] deals with Hepatocyte nuclear factor 4-alpha (Homo sapiens) (UniProt P41235). Nature of the assay: ATG_HNF4a_TRANS: Attagene TRANS-FACTORIAL HepG2 Assay for human Hepatocyte Nuclear Factor 4 alpha (HNF4a) (AID 2282982; active means hit-call score of the fitted dose curve at least 0.9, where 1 is the maximum). The note with it: HepG2 HNF4a transactivation reporter, mRNA readout. A digest of the protocol:
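HepG2 cells transiently transfected with HNF4a-Gal4 chimera and GAL4-UAS reporter units, dosed for 24 h. Reporter mRNA measured by RT-PCR, fluorescent primer extension and capillary electrophoresis; gain-of-signal fitted relative to DMSO.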

A short description of assay [2]: ATG_M_06_TRANS: Attagene TRANS-FACTORIAL HepG2 Assay for M06 Transcription Factor (Internal Marker) (AID 2282983; active means hit-call score of the fitted dose curve at least 0.9, where 1 is the maximum;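 further: reporter transcript level by RT-PCR then capillary electrophoresis fluorescence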). The following applies: HepG2 Attagene TRANS M06 internal marker reporter. The essentials: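 Transfect HepG2 with MRTUs → dose compounds 24 h → isolate RNA, oligo(dT) RT → PCR with reporter primers → 6-FAM primer extension → HpaI digest → CE fragment analysis. Positive direction vs DMSO.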

Assay [3] is described as follows: ATG_M_32_TRANS: Attagene TRANS-FACTORIAL HepG2 Assay for M32 Transcription Factor (Internal Marker) (AID 2282984; active means hit-call score of the fitted dose curve at least 0.9, where 1 is the maximum;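 further: transcript level of a background control reporter unit measured by RT-PCR and capillary electrophoresis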). The note with it: HepG2 Attagene TRANS M32 internal marker reporter. A digest of the protocol:
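HepG2 cells transiently transfected with GAL4-UAS reporter units, dosed for 24 hours. Reporter mRNA quantified by RT-PCR, 6-FAM labelling, HpaI digestion and capillary electrophoresis; internal-marker signal fitted upward relative to DMSO.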

For assay [4], the target named is Nuclear receptor subfamily 4 group A member 2 (Homo sapiens) (UniProt P43354). Nature of the assay: ATG_NURR1_TRANS: Attagene TRANS-FACTORIAL HepG2 Assay for human Nuclear Receptor Related Protein 1 (NURR1) (AID 2282985; active means hit-call score of the fitted dose curve at least 0.9, where 1 is the maximum). The following applies: HepG2 Attagene TRANS reporter, mRNA readout. A digest of the protocol: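 HepG2 cells transiently transfected with NURR1-Gal4 chimera and GAL4-UAS reporter units; after 24 hr compound exposure, reporter mRNA quantified by RT-PCR and capillary electrophoresis; gain of signal fitted against DMSO.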

The target of assay [5] is Transcriptional activator Myb (Homo sapiens) (UniProt P10242). Nature of the assay: ATG_Myb_CIS: Attagene CIS-FACTORIAL HepG2 Assay for human Myeloblastosis (Myb) Proto-Oncogene Transcription Factor (AID 2282986). The note with it: HepG2 Attagene CIS-FACTORIAL Myb reporter transcription; actives raise or lower the signal. The essentials: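 Fluorescence signals from capillary electrophoresis of RT-PCR-amplified reporter cDNA give the read-out. Cells: HepG2 transfected with multiple cis-regulated reporter units. Exposure lasts 24 hours; DMSO defines baseline for gain or loss of signal.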

For assay [6], the target named is Nuclear respiratory factor 1 (Homo sapiens) (UniProt Q16656). Nature of the assay: ATG_NRF1_CIS: Attagene CIS-FACTORIAL HepG2 Assay for human Nuclear Respiratory Factor 1 (NRF1) Orphan Gene (AID 2282987). The following applies: HepG2 NRF1 cis-element reporter, Attagene multiplex; actives raise or lower the signal. The essentials:
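Transcriptional reporter readout, one component of a 52-endpoint multiplexed HepG2 panel. Exposure 24 h; mRNA detected via RT-PCR and fluorescent capillary electrophoresis; fitting in both directions against DMSO.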

Assay [7] is described as follows: ATG_NFI_CIS: Attagene CIS-FACTORIAL HepG2 Assay for human Nuclear Factor I (NFI) (AID 2282989). The note with it: HepG2 cis-regulatory reporter, NFI response element transcription; actives raise or lower the signal. The essentials: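 HepG2, transient MRTU, 24 h exposure; RNA→cDNA→PCR→FAM label→HpaI→CE fluorescence. Bidirectional fit, DMSO = baseline.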
Assay [8] concerns the target Oxysterols receptor LXR-beta (Homo sapiens) (UniProt P55055). Nature of the assay: ATG_LXRb_TRANS: Attagene TRANS-FACTORIAL HepG2 Assay for human Liver X Receptor beta (LXRb) (AID 2282981; active means hit-call score of the fitted dose curve at least 0.9, where 1 is the maximum). The following applies: HepG2 Attagene TRANS GAL4-LXRb reporter, mRNA. A digest of the protocol: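 HepG2 cells transiently transfected with GAL4-UAS reporter units for chimeric NR-Gal4 proteins, dosed for 24 h. Reporter transcripts measured by RT-PCR and capillary electrophoresis; gain-of-signal fitting relative to DMSO.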

Inconclusive results are not listed. The source made the active and inactive calls. How the source made its calls, unless noted: active means hit-call score of the fitted dose curve at least 0.9, where 1 is the maximum; inactive means score below 0.9.

Chain of Transcriptional activator Myb (Homo sapiens) (P10242 whole entry, looked up): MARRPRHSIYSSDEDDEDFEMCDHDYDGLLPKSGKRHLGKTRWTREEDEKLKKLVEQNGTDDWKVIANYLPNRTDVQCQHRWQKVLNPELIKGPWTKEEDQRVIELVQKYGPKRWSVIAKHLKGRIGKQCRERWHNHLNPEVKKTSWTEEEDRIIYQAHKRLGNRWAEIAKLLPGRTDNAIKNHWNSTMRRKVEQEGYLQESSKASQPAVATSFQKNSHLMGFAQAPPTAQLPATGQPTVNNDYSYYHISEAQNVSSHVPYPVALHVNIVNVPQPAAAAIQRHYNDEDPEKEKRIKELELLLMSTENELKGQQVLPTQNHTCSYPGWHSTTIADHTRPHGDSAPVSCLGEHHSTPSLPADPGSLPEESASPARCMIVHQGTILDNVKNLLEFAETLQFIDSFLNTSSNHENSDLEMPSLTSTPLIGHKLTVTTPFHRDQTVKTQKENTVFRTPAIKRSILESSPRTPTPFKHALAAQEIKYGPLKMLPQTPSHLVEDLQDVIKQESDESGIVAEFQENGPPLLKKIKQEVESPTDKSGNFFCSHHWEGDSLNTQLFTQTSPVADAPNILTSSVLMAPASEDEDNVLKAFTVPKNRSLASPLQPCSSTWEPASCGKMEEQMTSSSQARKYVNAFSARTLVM
Chain of Nuclear receptor subfamily 4 group A member 2 (Homo sapiens) (P43354 whole entry, looked up, the tested form may be a part): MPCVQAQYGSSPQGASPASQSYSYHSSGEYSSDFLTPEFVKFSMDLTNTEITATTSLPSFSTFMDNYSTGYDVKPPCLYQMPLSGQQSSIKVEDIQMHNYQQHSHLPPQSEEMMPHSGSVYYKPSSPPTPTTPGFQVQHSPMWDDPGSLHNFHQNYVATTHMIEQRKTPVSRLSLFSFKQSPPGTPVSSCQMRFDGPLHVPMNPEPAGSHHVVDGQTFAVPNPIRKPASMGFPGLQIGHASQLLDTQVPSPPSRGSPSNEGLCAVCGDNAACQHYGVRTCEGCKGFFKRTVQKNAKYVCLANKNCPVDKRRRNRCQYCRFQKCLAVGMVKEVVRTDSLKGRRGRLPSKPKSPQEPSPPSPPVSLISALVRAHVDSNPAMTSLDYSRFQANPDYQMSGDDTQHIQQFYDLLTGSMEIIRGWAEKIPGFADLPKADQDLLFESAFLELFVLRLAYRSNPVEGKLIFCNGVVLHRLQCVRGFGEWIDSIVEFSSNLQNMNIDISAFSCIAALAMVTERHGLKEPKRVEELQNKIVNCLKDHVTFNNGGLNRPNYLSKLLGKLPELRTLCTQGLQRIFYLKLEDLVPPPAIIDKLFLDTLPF
Chain of Nuclear respiratory factor 1 (Homo sapiens) (Q16656 whole entry, looked up): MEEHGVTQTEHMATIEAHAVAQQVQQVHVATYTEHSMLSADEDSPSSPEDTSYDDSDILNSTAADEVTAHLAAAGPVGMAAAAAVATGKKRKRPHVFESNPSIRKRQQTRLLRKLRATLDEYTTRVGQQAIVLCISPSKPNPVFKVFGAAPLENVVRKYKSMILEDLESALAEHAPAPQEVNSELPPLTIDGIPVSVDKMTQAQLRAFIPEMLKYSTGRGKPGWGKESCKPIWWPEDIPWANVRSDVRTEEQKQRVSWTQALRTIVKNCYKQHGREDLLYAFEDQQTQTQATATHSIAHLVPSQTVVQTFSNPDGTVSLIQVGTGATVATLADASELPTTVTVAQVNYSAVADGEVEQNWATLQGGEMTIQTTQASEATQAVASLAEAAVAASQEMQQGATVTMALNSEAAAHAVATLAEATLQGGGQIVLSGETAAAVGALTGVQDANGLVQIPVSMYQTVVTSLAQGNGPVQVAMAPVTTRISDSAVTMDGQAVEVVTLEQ
Chain of Hepatocyte nuclear factor 4-alpha (Homo sapiens) (P41235 whole entry, looked up, the tested form may be a part): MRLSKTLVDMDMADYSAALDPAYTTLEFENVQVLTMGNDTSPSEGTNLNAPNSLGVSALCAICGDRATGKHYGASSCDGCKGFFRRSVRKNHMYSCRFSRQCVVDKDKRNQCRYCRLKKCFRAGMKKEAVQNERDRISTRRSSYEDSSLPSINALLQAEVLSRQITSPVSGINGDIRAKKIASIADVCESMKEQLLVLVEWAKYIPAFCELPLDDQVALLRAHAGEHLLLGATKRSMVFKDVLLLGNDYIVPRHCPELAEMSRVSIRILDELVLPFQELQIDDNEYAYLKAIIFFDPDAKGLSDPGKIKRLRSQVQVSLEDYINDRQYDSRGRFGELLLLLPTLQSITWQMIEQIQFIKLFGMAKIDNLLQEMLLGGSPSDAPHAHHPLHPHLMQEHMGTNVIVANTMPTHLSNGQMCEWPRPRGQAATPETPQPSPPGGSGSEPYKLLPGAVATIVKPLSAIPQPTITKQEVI
Chain of Oxysterols receptor LXR-beta (Homo sapiens) (P55055 whole entry, looked up, the tested form may be a part): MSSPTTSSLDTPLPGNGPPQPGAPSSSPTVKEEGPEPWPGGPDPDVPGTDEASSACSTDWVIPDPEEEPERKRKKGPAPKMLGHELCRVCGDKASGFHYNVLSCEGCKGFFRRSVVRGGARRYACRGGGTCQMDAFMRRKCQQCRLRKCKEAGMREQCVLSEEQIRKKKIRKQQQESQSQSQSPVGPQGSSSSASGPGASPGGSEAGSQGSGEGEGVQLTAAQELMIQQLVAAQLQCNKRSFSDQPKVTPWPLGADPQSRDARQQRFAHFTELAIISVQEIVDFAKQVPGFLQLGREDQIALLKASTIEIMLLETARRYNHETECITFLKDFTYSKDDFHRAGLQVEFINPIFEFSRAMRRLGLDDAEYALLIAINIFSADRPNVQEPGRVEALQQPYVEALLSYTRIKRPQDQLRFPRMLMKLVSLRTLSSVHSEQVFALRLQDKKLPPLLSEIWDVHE

With `O=NO`, the compound was classed as inactive in assay [1], in assay [2], in assay [3], in assay [4], in assay [5] and in assay [6]. Besides, in assay [7], the compound was called inactive.

For `CC(=O)O`, the call in assay [2], in assay [3], in assay [4], in assay [5], in assay [6] and in assay [7] was inactive.

In general, AC50 refers to the midpoint of the concentration-response curve, whichever way the signal moves. In the case of `CCC(C)N(C)C(=O)c1cc2ccccc2c(-c2ccccc2Cl)n1` (centres undefined), the call in assay [3], in assay [4], in assay [5] and in assay [7] was inactive. For the same compound, in assay [6], the AC50 was 63 µM (active).

Take `COC(=O)[C@H]1[C@H]2C[C@@H]3c4[nH]c5cc(OC)ccc5c4CCN3C[C@H]2C[C@@H](OC(=O)c2cc(OC)c(OC)c(OC)c2)[C@@H]1OC`: the outcome in assay [2], in assay [3], in assay [5], in assay [6] and in assay [7] was inactive.

As for `Oc1ccccc1O`, the compound was classed as inactive in assay [3], in assay [4], in assay [5], in assay [6] and in assay [7].

Consider `CCOCCOCCO`, for which the call in assay [3], in assay [5], in assay [6] and in assay [7] was inactive.

Take `CC1=C(C)S(=O)(=O)CCS1(=O)=O`: the compound was classed as inactive in assay [2], in assay [5], in assay [6] and in assay [7].

With `CCCCOC(=O)CCCCC(=O)OCCCC`, the outcome in assay [1], in assay [2], in assay [3], in assay [4], in assay [5] and in assay [6] was inactive. Moreover, in assay [7], the call was inactive.

Take `C/C=C/C=C/C(=O)O`: the result in assay [1], in assay [2], in assay [3], in assay [5], in assay [6] and in assay [7] was inactive.

`O=C1CCCCC1`: the outcome in assay [1], in assay [2], in assay [3], in assay [4], in assay [5] and in assay [6] was inactive. In assay [7], the call was inactive.

As to `O=C1c2c(O)cccc2Cc2cccc(O)c21`, the compound was called inactive in assay [2], in assay [4], in assay [5], in assay [6] and in assay [7].

`C/C=C/c1ccc(OC)cc1`: the result in assay [1], in assay [5], in assay [6] and in assay [7] was inactive.

Consider `CC(C)c1cccc(C(C)C)c1`, for which the outcome in assay [1], in assay [5], in assay [6] and in assay [7] was inactive.

With `O=C1NC(=O)C(c2ccccc2)(c2ccccc2)N1`, the call in assay [1], in assay [2], in assay [3], in assay [4], in assay [5] and in assay [6] was inactive. Moreover, the result in assay [7] was inactive.

Regarding `CCCCCCCCCCCCCCCCO`, the result in assay [1], in assay [2], in assay [5], in assay [6] and in assay [7] was inactive.

As to `CO[C@@H]1COCC[C@@H]1N[C@@H]1CC[C@@](C(=O)N2CCc3ncc(C(F)(F)F)cc3C2)(C(C)C)C1`, the outcome in assay [5], in assay [6] and in assay [7] was inactive.

Regarding `CC(C)(C)c1ccccc1`, the call in assay [2], in assay [3], in assay [4], in assay [5], in assay [6] and in assay [7] was inactive.

With `Cc1occc(=O)c1O`, the result in assay [1], in assay [5], in assay [6] and in assay [7] was inactive.

With `Cc1ccc(-c2cc(C(F)(F)F)nn2-c2ccc(S(N)(=O)=O)cc2)cc1`, the outcome in assay [2], in assay [4], in assay [5], in assay [6] and in assay [7] was inactive.

As to `CCCCCCCCCCCCCCOS(=O)(=O)O`, the compound was called inactive in assay [2], in assay [4], in assay [5], in assay [6] and in assay [7].

For the compound `Cc1cc(SC2=C(O)C[C@@](CCc3ccc(N)cc3)(C(C)C)OC2=O)c(C(C)(C)C)cc1CO`, the compound was called inactive in assay [8], in assay [3], in assay [5], in assay [6] and in assay [7].

As to `Oc1ccc(O)cc1`, the compound was classed as inactive in assay [1], in assay [2], in assay [3], in assay [4], in assay [5] and in assay [6]. In assay [7], the call was inactive.

For `CC1(C)C(=O)NC(=O)N1CO`, the result in assay [1], in assay [4], in assay [5], in assay [6] and in assay [7] was inactive.

Consider `O=C1O[C@H]([C@H](O)CO)C(O)=C1O`, for which the outcome in assay [3], in assay [4], in assay [5], in assay [6] and in assay [7] was inactive.

As to `Cc1cn([C@H]2C=C[C@@H](CO)O2)c(=O)[nH]c1=O`, the call in assay [4], in assay [5], in assay [6] and in assay [7] was inactive.

With `CCCC(=O)O`, the result in assay [1], in assay [4], in assay [5], in assay [6] and in assay [7] was inactive.

`O=C(O)c1[nH]n(-c2ccc(S(=O)(=O)O)cc2)c(=O)c1N=Nc1ccc(S(=O)(=O)O)cc1`: the compound was called inactive in assay [2], in assay [5], in assay [6] and in assay [7].

(Values after PubChem BioAssay (EPA / NIEHS).)
